According to PubChem BioAssay (NCI):
Compounds without any hit were thinned out: in the full panel of roughly 79,000, 15% have a hit. The source made the active and inactive calls. Rule as the data show it: active = growth inhibition above about 70%; inactive = the rest.

Legend:
[1] = NCI Yeast Anticancer Drug Screen. Data for the rad52 strain (AID 147);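 also: 0% = growth of vehicle-treated control cultures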; settings: S. cerevisiae rad52 mutant growth inhibition, active compounds read high
Procedure, shortened: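 Genetically altered yeast (DNA damage repair defect) treated with compound; inhibition calculated relative to vehicle.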

[2] = NCI Yeast Anticancer Drug Screen. Data for the wt1 strain (AID 149);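 also: 0% = growth of vehicle-treated wt1 cultures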; settings: S. cerevisiae wt1 strain (SPY 50644) growth inhibition, active compounds read high
Procedure, shortened: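 The wt1 strain was treated with compounds, and growth was compared with vehicle-treated cultures to give inhibition.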

[3] = NCI Yeast Anticancer Drug Screen. Data for the rad50EPP+ strain (AID 151);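 also: 0% = growth of vehicle-treated control cultures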; settings: S. cerevisiae rad50 mutant strain, active compounds read high
Procedure, shortened: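 Strain rad50EPP+; compound exposure; % growth inhibition vs vehicle.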

[4] = NCI Yeast Anticancer Drug Screen. Data for the mgt1 strain (AID 153); settings: S. cerevisiae mgt1 mutant growth inhibition, active compounds read high
Procedure, shortened: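 Read-out: yeast growth inhibition vs vehicle control. Strain mgt1, drawn from a panel altered in DNA damage repair or cell cycle control.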

[5] = NCI Yeast Anticancer Drug Screen. Data for the rad50 strain (AID 155);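 also: 0% = growth of vehicle-only cultures of the same strain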; settings: S. cerevisiae rad50 strain growth inhibition, active compounds read high
Procedure, shortened: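 Cells are treated with compound, grown, and their growth is then scored against vehicle-only cultures of the same repair-deficient yeast strain.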

[6] = NCI Yeast Anticancer Drug Screen. Data for the mec2-1 strain (AID 157); settings: S. cerevisiae mec2-1 strain, active compounds read high
Procedure, shortened: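 Cells of the genetically defined mec2-1 yeast strain are incubated with test compound. Inhibition of growth is calculated against vehicle-treated controls.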

[7] = NCI Yeast Anticancer Drug Screen. Data for the rad14 strain (AID 159);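 also: 0% = growth of vehicle-treated control cultures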; settings: S. cerevisiae rad14 strain growth inhibition, active compounds read high
Procedure, shortened: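 Readout: yeast growth inhibition, referenced to vehicle-only cultures. Strain bears a defined alteration in DNA damage repair.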

[8] = NCI Yeast Anticancer Drug Screen. Data for the sgs1 mgt1 strain (AID 161);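 also: 0% = growth of cultures given vehicle only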; settings: S. cerevisiae sgs1 mgt1 strain, active compounds read high
Procedure, shortened: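 Test agents were incubated with a DNA-repair-mutant yeast strain. Growth was then read and compared against vehicle-treated controls.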

[9] = NCI Yeast Anticancer Drug Screen. Data for the CLN2oe strain (AID 163);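 also: 0% = growth of vehicle-only control cultures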; settings: S. cerevisiae CLN2oe strain, active compounds read high
Procedure, shortened: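 Strain altered in cell-cycle control, incubated with compound; growth compared to solvent-treated controls.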

[10] = NCI Yeast Anticancer Drug Screen. Data for the cln2 rad14 strain (AID 165);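 also: 0% = growth equal to vehicle treated cultures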; settings: S. cerevisiae cln2 rad14 strain, active compounds read high
Procedure, shortened: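 The screen exposed genetically defined yeast (cln2 rad14) to test compounds and scored growth inhibition relative to vehicle-treated controls.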

[11] = NCI Yeast Anticancer Drug Screen. Data for the bub3 strain (AID 167); settings: S. cerevisiae bub3 mutant strain, active compounds read high
Procedure, shortened: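 Part of a panel of yeast mutants defective in DNA damage repair or cell cycle regulation. Each strain is grown with compound, and inhibition is calculated relative to solvent-treated cultures.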

[12] = NCI Yeast Anticancer Drug Screen. Data for the wt2 strain (AID 169);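 also: 0% = growth of vehicle-treated yeast cultures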; settings: S. cerevisiae wt2 strain growth inhibition, active compounds read high
Procedure, shortened: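 Steps: yeast strain treated with compound; growth recorded; inhibition calculated relative to cultures given vehicle alone.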

[13] = NCI Yeast Anticancer Drug Screen. Data for the mlh1 strain (AID 171);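 also: 0% = growth of vehicle-treated control cultures of the same strain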; settings: S. cerevisiae mlh1 strain growth inhibition, active compounds read high
Procedure, shortened: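 Yeast screen: mutant strain plus compound, growth scored against vehicle control wells.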

[14] = NCI Yeast Anticancer Drug Screen. Data for the sgs1 strain (AID 173);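 also: 0% = growth of vehicle-only control cultures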; settings: S. cerevisiae sgs1 mutant, active compounds read high
Procedure, shortened: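 Inhibition of yeast growth served as the measure. The mutant strain was treated with each compound, and growth was normalised to cultures receiving vehicle alone.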

[15] = NCI Yeast Anticancer Drug Screen. Data for the mlh1 rad18 strain (AID 175); settings: S. cerevisiae mlh1 rad18 strain growth inhibition, active compounds read high
Procedure, shortened: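 Compound-treated yeast growth, normalised to vehicle controls. Strain bears defined DNA repair mutations.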

[16] = NCI Yeast Anticancer Drug Screen. Data for the rad18 strain (AID 177); settings: S. cerevisiae rad18 mutant growth inhibition, active compounds read high
Procedure, shortened: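 Inhibition values reflect reduced yeast growth compared with vehicle-treated controls, using a strain engineered with a DNA damage repair defect.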

[17] = at 5.0 µM (retest, dose inferred, filed as 0.5)
[18] = at 50.0 µM (retest, dose inferred, filed as 5.0)

Measured: growth inhibition

O=C(O)c1cc2ccccc2c2c1C(=O)c1ccccc1-2
active: [1]; at 11.0 µM 74% | [1]; at 33.0 µM 96% | [1]; at 100.0 µM 94% | [2]; at 33.0 µM 94% | [2]; at 100.0 µM 94% | [4]; at 33.0 µM 95% | [4]; at 100.0 µM 95% | [5]; at 11.0 µM 77% | [5]; at 33.0 µM 95% | [5]; [18] 94% | [5]; at 50.0 µM 88.2% | [5]; at 100.0 µM 93% | [6]; at 33.0 µM 95% | [6]; [18] 96% | [6]; at 50.0 µM 91.5% | [6]; at 100.0 µM 92% | [7]; at 33.0 µM 94% | [7]; at 100.0 µM 95% | [8]; [18] 94% | [8]; at 50.0 µM 92.6% | [9]; at 33.0 µM 96% | [9]; at 100.0 µM 95% | [10]; [18] 97% | [10]; at 50.0 µM 88.8% | [11]; at 33.0 µM 95% | [11]; [18] 96% | [11]; at 50.0 µM 90.8% | [11]; at 100.0 µM 94% | [12]; at 33.0 µM 96% | [12]; at 100.0 µM 95% | [13]; at 33.0 µM 95% | [13]; at 100.0 µM 95% | [14]; at 33.0 µM 95% | [14]; at 100.0 µM 96% | [15]; [18] 97% | [15]; at 50.0 µM 90% | [16]; at 33.0 µM 95% | [16]; at 100.0 µM 94%
inactive: [1]; at 1.2 µM -3% | [1]; at 3.7 µM 21% | [2]; at 1.2 µM -4% | [2]; at 3.7 µM 16% | [2]; at 11.0 µM 47% | [3]; at 1.2 µM -23% | [3]; at 3.7 µM -36% | [3]; at 11.0 µM 10% | [3]; at 33.0 µM 47% | [3]; at 100.0 µM 67% | [4]; at 1.2 µM 11% | [4]; at 3.7 µM 20% | [4]; at 11.0 µM 43% | [5]; at 1.2 µM 4% | [5]; at 3.7 µM 19% | [5]; [17] 8% | [6]; at 1.2 µM -9% | [6]; at 3.7 µM 9% | [6]; [17] 25% | [6]; at 11.0 µM 29% | [7]; at 1.2 µM 8% | [7]; at 3.7 µM 21% | [7]; at 11.0 µM 43% | [8]; [17] 0% | [9]; at 1.2 µM 13% | [9]; at 3.7 µM 28% | [9]; at 11.0 µM 64% | [10]; [17] 45% | [11]; at 1.2 µM -1% | [11]; at 3.7 µM 7% | [11]; [17] 14% | [11]; at 11.0 µM 56% | [12]; at 1.2 µM -1% | [12]; at 3.7 µM 11% | [12]; at 11.0 µM 49% | [13]; at 1.2 µM 9% | [13]; at 3.7 µM 14% | [13]; at 11.0 µM 59% | [14]; at 1.2 µM 18% | [14]; at 3.7 µM 28% | [14]; at 11.0 µM 69% | [15]; [17] 22% | [16]; at 1.2 µM 5% | [16]; at 3.7 µM 12% | [16]; at 11.0 µM 43%

COc1cc([C@@H]2c3cc4c(cc3[C@H](OC3OC5COC(C(C)C)OC5C(O)C3O)C3COC(=O)[C@@H]32)OCO4)cc(OC)c1O (stereo partly specified)
active: [1]; at 100.0 µM 78% | [5]; [18] 96% | [5]; at 100.0 µM 82% | [12]; at 100.0 µM 83%
inactive: [1]; at 1.2 µM -10% | [1]; at 3.7 µM -17% | [1]; at 11.0 µM -26% | [1]; at 33.0 µM 35% | [2]; at 1.2 µM -25% | [2]; at 3.7 µM -31% | [2]; at 11.0 µM 12% | [2]; at 33.0 µM -18% | [2]; at 100.0 µM 9% | [3]; at 1.2 µM -15% | [3]; at 3.7 µM -19% | [3]; at 11.0 µM -46% | [3]; at 33.0 µM -41% | [3]; at 100.0 µM -37% | [4]; at 1.2 µM -31% | [4]; at 3.7 µM -8% | [4]; at 11.0 µM -32% | [4]; at 33.0 µM -29% | [4]; at 100.0 µM 22% | [5]; at 1.2 µM -22% | [5]; at 3.7 µM -32% | [5]; [17] 18% | [5]; at 11.0 µM -11% | [5]; at 33.0 µM 42% | [5]; at 50.0 µM 1.85% | [6]; at 1.2 µM 4% | [6]; at 3.7 µM 1% | [6]; [17] 9% | [6]; at 11.0 µM -17% | [6]; at 33.0 µM -5% | [6]; [18] 47% | [6]; at 50.0 µM 22.4% | [6]; at 100.0 µM 34% | [7]; at 1.2 µM -14% | [7]; at 3.7 µM -27% | [7]; at 11.0 µM -11% | [7]; at 33.0 µM -22% | [7]; at 100.0 µM 8% | [8]; [17] -1% | [8]; [18] 32% | [8]; at 50.0 µM 28.6% | [9]; at 1.2 µM -3% | [9]; at 3.7 µM 3% | [9]; at 11.0 µM 3% | [9]; at 33.0 µM -22% | [9]; at 100.0 µM 7% | [10]; [17] 10% | [10]; [18] 9% | [10]; at 50.0 µM 13.6% | [11]; at 1.2 µM -66% | [11]; at 3.7 µM -39% | [11]; [17] 10% | [11]; at 11.0 µM -50% | [11]; at 33.0 µM -63% | [11]; [18] 21% | [11]; at 50.0 µM 8.5% | [11]; at 100.0 µM -2% | [12]; at 1.2 µM -58% | [12]; at 3.7 µM -40% | [12]; at 11.0 µM -45% | [12]; at 33.0 µM -19% | [13]; at 1.2 µM -31% | [13]; at 3.7 µM -8% | [13]; at 11.0 µM -32% | [13]; at 33.0 µM -29% | [13]; at 100.0 µM 22% | [14]; at 1.2 µM -6% | [14]; at 3.7 µM -9% | [14]; at 11.0 µM 1% | [14]; at 33.0 µM -5% | [14]; at 100.0 µM 45% | [15]; [17] 18% | [15]; [18] 44% | [15]; at 50.0 µM -64.6% | [16]; at 1.2 µM 6% | [16]; at 3.7 µM -5% | [16]; at 11.0 µM 2% | [16]; at 33.0 µM -21% | [16]; at 100.0 µM 41%
